D1 antagonist: blocks dopamine activation of the human D1 receptor. activity change, negative = inhibition, % at 10 µM. HEK293 TREx D1 cells, calcium flux, dopamine EC80; stronger effect = lower value. 360,000 compounds, 3.2% hits; in the data active means activity change below about -30%
Target sequence (P21728 whole entry, looked up): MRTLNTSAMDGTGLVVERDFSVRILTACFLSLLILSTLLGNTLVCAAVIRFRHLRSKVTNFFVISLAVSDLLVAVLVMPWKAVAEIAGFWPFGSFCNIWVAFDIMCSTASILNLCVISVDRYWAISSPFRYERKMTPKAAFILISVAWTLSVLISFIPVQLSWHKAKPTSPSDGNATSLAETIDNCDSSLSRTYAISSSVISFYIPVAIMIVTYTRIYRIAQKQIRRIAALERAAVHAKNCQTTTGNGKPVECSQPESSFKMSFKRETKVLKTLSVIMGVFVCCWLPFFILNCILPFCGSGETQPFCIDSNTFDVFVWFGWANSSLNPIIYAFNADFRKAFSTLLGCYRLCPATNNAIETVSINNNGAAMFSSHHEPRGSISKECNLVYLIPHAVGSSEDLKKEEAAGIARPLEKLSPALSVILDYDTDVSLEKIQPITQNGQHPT
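Antagonism measured as reduced calcium response to an EC80 dopamine addition following 180 s compound pre-read; cells were inducible HEK293 Trex D1 plated overnight at 30 C, read kinetically at 1 cycle/sec.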
TRHR agonist: activates the human TRH receptor | TRHR cells, calcium flux fluo-8, FDSS agonist mode | P34981 | activation, % at 2 µM | 360,000 compounds, 0.18% hits
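Steps: seed TRHR cells overnight; add fluo-8 no-wash Ca dye, RT 30 min–1.5 h; record 10 s baseline; pin-transfer compounds; monitor fluorescence 1 cycle/s for the agonist window. Calcium increases flag candidate agonists.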
TRHR PAM: TRH receptor (human) allosteric enhancement. P34981. TRHR cells, fluo-8 calcium fluorescence, EC20 TRH enhancement. enhancement, % at 2 µM. 360,000 compounds, 0.66% hits; in the data active means enhancement above about 30%
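Enhancer read-out: after compound pinning and an initial kinetic agonist-mode read, an EC20 of TRH (10 nM final) was injected and fluo-8 calcium signal (Ex 480/Em 530) followed at 1 s/cycle for 100 cycles in TRHR-expressing cells.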
D1 PAM: enhances dopamine response at the human D1 receptor | HEK293 TREx D1 cells, calcium flux, dopamine EC20 potentiation | potentiation, % at 10 µM | 360,000 compounds, 0.036% hits; in the data active means potentiation above about 30%
D1 agonist: agonists of human D1 dopamine receptor; HEK293 T-REx D1 cells, calcium flux, agonist mode; activation, % at 2 µM; 360,000 compounds, 1% hits
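Inducible HEK293 T-REx D1 cells, force-coupled to calcium signalling, were plated at 4000 cells/well with tetracycline and held overnight at 30 C. After no-wash calcium dye loading, compound-evoked calcium rise over 180 s flagged agonists.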
A number is an active result; – = inactive; · = no result given; ! = repeats disagree. Only some compounds are listed: those with a hit (about 4.6% of all), similar ones and a draw of the others. Unless noted, no stated cut-off is given here; in the data, active means activation above about 30%; inactive means the rest.

SMILES | D1 antagonist | TRHR agonist | TRHR PAM | D1 PAM | D1 agonist
COc1ccc(-n2ccnc(NCc3cccs3)c2=O)cc1 | -34 | – | – | – | –
COc1cccc(CC(=O)OCC(=O)NNC(=O)c2ccc(Br)cc2)c1 | -33 | – | – | · | –
O=C(/C=C/c1cn(CC(O)CN2CCCCCC2)c2ccccc12)c1ccccc1 (configuration not stated) | – | – | – | – | 54
COc1cc(CN2CCC(CO)(Cc3cccc(C(F)(F)F)c3)CC2)ccc1F | – | – | – | – | 52
Cc1ccccc1OCC(=O)N/N=C/c1c(C)nn(-c2ccccc2)c1Cl | -55 | – | – | – | –
Cc1nn(C)c(C)c1/C=N/NC(=O)C(C)(C)Oc1ccc(Cl)cc1 | -38 | – | – | – | –
Cc1c(N=C2N=C(NC(=O)c3cccs3)c3ccccc32)c(=O)n(-c2ccccc2)n1C | – | – | – | – | 40.8
CC(C)Nc1ccc(Nc2ccnc3cc4ccccc4cc23)cc1 | – | – | – | – | –
CC(Oc1ccc(C(C)(C)C)cc1)C(=O)NC1CC(C)(C)NC(C)(C)C1 (configuration not stated) | – | – | – | – | –
Cc1cc(C(=O)NC2CCCc3c2cnn3-c2ccc(C(C)(C)C)cc2)nn1C (configuration not stated) | -35 | – | – | – | –
CC(C)CN(CCNC(=O)c1cc(-c2cccs2)nc2ccccc12)CC(C)C | – | – | – | – | –
CN(C(=O)COC(=O)c1c2c(nc3ccccc13)/C(=C/c1cccc([N+](=O)[O-])c1)CCC2)C1CCS(=O)(=O)C1 (configuration not stated) | – | – | – | – | –
COc1ccccc1OCCNC(=O)Cc1ccc(Cl)c(Cl)c1 | -34 | – | – | – | –
COC(=O)c1ccc(N2CCOCC2)c(NC(=O)c2ccc3c(c2)OCO3)c1 | – | – | – | – | –
CC(Sc1cccc[n+]1[O-])C(=O)Nc1cccc([N+](=O)[O-])c1 (configuration not stated) | – | – | – | – | –
CCOC(=O)Cn1c(=O)n(C2CCCC2)c(=O)c2ccccc21 | – | – | 40.5 | – | –
O=C(CC1(O)C(=O)N(CCc2ccccc2)c2ccc(Br)cc21)c1ccccc1O (configuration not stated) | – | – | – | – | –
CN(C)S(=O)(=O)c1ccc(C(=O)OCC2COC(C)(C)O2)cc1 (configuration not stated) | – | – | – | – | –
O=C(Nc1ccc(F)c(Cl)c1)c1ccccc1 | -46 | – | – | – | –
CC(=O)c1ccc(OCC(O)CN2CCN(c3ccccn3)CC2)cc1 (configuration not stated) | -60 | – | – | – | –
CCCn1c(SCC(=O)NCC(=O)Nc2ccc(F)c(F)c2F)nc2ccccc2c1=O | – | – | – | – | –
Cc1cc(C)c(S(=O)(=O)Nc2nnc(C)s2)c(C)c1 | -34 | – | – | – | –
O=C(CSc1ncc2c(n1)-c1ccccc1N(Cc1ccc(F)cc1)S2(=O)=O)c1ccc(Br)cc1 | – | – | – | – | –
COc1cccc(C(=O)NC2CC3CCCC(C2)N3CC(=O)Nc2ccccc2)c1 (configuration not stated) | – | – | – | – | –
CC(=O)c1ccc(Nc2c3c(nc4ccccc24)CCCC3)cc1 | -42 | – | – | – | –
SMILES | D1 antagonist | TRHR agonist | TRHR PAM | D1 PAM | D1 agonist
Cc1nc(SCCOc2ccccc2)[nH]c(=O)c1Cc1ccccc1 | – | – | – | – | –
CC(Sc1nnc(N)s1)C(=O)Nc1nccs1 (configuration not stated) | – | – | – | – | –
Fc1ccc(-c2n[nH]c(=S)n2Cc2ccccc2)cc1 | – | – | – | – | –
O=[N+]([O-])c1cccnc1N1CCN(Cc2ccc3c(c2)OCO3)CC1 | -36.6 | – | – | – | –
NCCCCCc1cn([C@@H](CO)C(=O)NCCCCCCCCCCC(=O)N2CCNCC2)nn1 | -31.6 | – | – | – | –
S=c1nc(C2CCCCC2)[nH][nH]1 | -50 | – | – | – | –
CC(=O)C1=C(C)NC(SCC(=O)c2ccc(F)cc2)=C(C#N)C1c1ccco1 (configuration not stated) | – | – | – | – | –
CCC1Sc2ccccc2N(CC(=O)NC2CC2)C1=O (configuration not stated) | -74 | – | – | – | –
N#Cc1nc(Nc2ccc(F)cc2)nc(NC2CCCC2)n1 | – | – | – | – | –
Cc1ncc([N+](=O)[O-])n1CCOC(=O)NC(Nc1ccc(F)cc1)C(Cl)(Cl)Cl (configuration not stated) | – | – | – | – | –
CCOC(=O)c1cccc(NC(=O)CC2C(=O)N(c3ccc(C)cc3)C(=O)N2Cc2cccc(OC)c2)c1 (configuration not stated) | – | – | – | – | –
COc1ccc(NC(=O)CSc2c(C)n[nH]c2C)cc1 | – | – | – | – | –
COc1cc(NC(=O)NCCn2nnc3cc(S(=O)(=O)N(C)C)ccc32)cc(OC)c1OC | – | – | – | – | –
O=C1CC(c2ccccc2Cl)CC(O)=C1C=NCCCO (configuration not stated) | – | – | 34 | – | –
Cc1ccc(C(=O)/C=C/c2cn(CC(O)CN3CCCCCC3)c3ccccc23)cc1 (configuration not stated) | – | – | – | – | 59
Cc1nnc(NC(=O)C2CCN(S(=O)(=O)c3ccc(Cl)cc3)CC2)s1 | – | – | – | – | –
Cc1ccccc1-n1sc2cc(F)ccc2c1=O | – | – | – | – | 32
O=c1c(/C=C(\O)c2ccccc2)nc2ccccc2n1-c1ccccc1 | – | 47 | – | – | 169
CCc1ccc(Nc2nc3c(S(=O)(=O)c4cccc(Cl)c4)nnn3c3ccsc23)cc1 | – | – | – | – | –
O=C(Nc1cccc([N+](=O)[O-])c1)c1cnccn1 | -59.4 | – | – | – | –
Cc1cccc(-c2nnc(NC(=O)c3cccs3)s2)c1 | -41 | – | – | – | –
O=C(Nc1cccc(Cl)c1)c1cc(S(=O)(=O)N2CCC3(CC2)OCCO3)ccc1F | – | – | – | – | –
CCN(CC)CCNC(=O)c1ccc2c(=O)n(C3CCCC3)c(=S)[nH]c2c1 | -40 | – | – | – | 30
COc1ccccc1N1CCN(C(=O)c2cc(-c3ccc4c(c3)OCO4)on2)CC1 | – | – | – | – | –
O=C(NC(=S)N1CCCCCC1)c1ccccc1 | – | – | – | – | –
SMILES | D1 antagonist | TRHR agonist | TRHR PAM | D1 PAM | D1 agonist
O=C(CCn1nnnc1CN1CCOCC1)N1CCC(c2cccc(Cl)c2)C1 (configuration not stated) | -80 | – | – | – | –
CCc1ccc(C(=O)CCC(=O)Nc2ccc(OC)c(S(=O)(=O)N3CCCCC3)c2)cc1 | -41 | – | – | · | –
CNc1snc(C)c1C(=O)OCC(=O)N(C)Cc1ccccc1 | -43 | – | – | – | –
CCOC(=O)c1c(C)[nH]c(C2=NNC(=Nc3ccc(OCC)cc3)SC2)c1C | -72 | – | – | – | –
Cc1c(C(=O)NCc2ccc(F)cc2)sc2nc3n(c(=O)c12)CCC3 | – | – | – | – | –
CC/C(=N\NC(=O)c1csc(C)c1C)c1cccs1 | – | – | – | – | –
Cc1nn2c(N3CCCC3)c3c(nc2c1-c1ccccc1)CCC3 | – | – | – | – | –

Screening results from PubChem.
